# Bioassay records as filed in PubChem BioAssay.
# A selection: hits, their analogues and other compounds. The true share with any hit is near 2.3%.
# CHT inh – inhibitors of human choline transporter CHT; High affinity choline transporter 1 (Homo sapiens), Q9GZV3; CHT-expressing cells, membrane potential dye, choline response; hits give low values; B-score at 10 µM; 310,000 tested, 0.86% active; AID 488975, 2010;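 active = B-score over 3 SD under the library average, and starting fluorescence ratio not unusually high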;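 also: choline stimulus applied at its EC90 after an EC20 pre-addition; B-score computed on integrated fluorescence ratio after choline addition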
# TMEM16A act – TMEM16A chloride channel activators or potentiators, primary screen, cell-based, HTS. B-score at 10 µM. 340,000 tested, 0.3% active. AID 623877, 2012. HEK293 TMEM16A/YFP-H148Q/I152L, iodide quench fluorescence; hits give low values. Anoctamin-1 (Mus musculus), Q8BHY3;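 active = fluorescence-ratio B-score plate-corrected deviation score at least 3 library SD below zero, with starting fluorescence score within 5 deviations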;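 also: channel opened by trigger with iodide after compound preincubation; score built on the fluorescence ratio of max minus min over baseline; more negative score means more quench and so TMEM16A activation or potentiation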
# Target sequence (Q8BHY3 whole entry, looked up): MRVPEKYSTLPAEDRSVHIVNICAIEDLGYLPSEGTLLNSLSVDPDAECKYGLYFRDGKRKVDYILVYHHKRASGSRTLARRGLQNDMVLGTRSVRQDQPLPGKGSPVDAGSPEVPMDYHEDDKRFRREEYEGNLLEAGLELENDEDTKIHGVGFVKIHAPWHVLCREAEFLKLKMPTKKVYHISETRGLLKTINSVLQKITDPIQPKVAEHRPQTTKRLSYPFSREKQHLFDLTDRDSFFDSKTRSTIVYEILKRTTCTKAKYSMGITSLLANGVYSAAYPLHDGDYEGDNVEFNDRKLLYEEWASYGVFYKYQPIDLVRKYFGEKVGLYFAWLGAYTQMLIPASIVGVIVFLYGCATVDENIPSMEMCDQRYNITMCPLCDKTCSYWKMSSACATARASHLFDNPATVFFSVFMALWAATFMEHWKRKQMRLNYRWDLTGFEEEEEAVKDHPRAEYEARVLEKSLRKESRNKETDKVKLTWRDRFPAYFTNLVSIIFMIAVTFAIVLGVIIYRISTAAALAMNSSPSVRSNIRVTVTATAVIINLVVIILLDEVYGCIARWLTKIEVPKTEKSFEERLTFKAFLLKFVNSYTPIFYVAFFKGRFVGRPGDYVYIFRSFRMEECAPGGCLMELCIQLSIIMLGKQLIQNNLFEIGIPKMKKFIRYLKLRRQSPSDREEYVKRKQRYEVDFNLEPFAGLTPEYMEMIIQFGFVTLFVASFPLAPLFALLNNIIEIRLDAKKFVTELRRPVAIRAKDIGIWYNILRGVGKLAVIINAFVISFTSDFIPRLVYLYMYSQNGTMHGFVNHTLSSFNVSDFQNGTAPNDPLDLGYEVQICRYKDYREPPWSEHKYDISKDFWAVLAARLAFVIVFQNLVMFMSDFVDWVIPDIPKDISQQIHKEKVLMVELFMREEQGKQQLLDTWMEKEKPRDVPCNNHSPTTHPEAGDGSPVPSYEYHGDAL
# CHT PAM – CHT positive allosteric modulators, primary screen, cell-based, membrane potential dye, choline EC20 | High affinity choline transporter 1 (Homo sapiens), Q9GZV3 | CHT-expressing cells; hits give high values; LV-AA mutant CHT in HEK293 cells | B-score at 10 µM | 310,000 tested, 0.49% active | AID 488977, 2010;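 active = initial fluorescence not abnormally high and integrated response B-score, plate-corrected, over 3 SD above library mean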
# TMEM16A inh – TMEM16A chloride channel inhibitors, primary screen, cell-based, HTS; 310,000 tested, 1.2% active; HEK293 TMEM16A/YFP iodide influx fluorescence, ionomycin; Anoctamin-1 (Mus musculus), Q8BHY3; normalized B-score (activity score, 25-100; higher = stronger inhibition) at 10 µM; AID 588511, 2011;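 active = ratio plate-corrected score three or more library SD toward inhibition, starting fluorescence score within five deviations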;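 also: score derived from kinetic fluorescence span divided by baseline fluorescence per well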
# CHT inh conf – CHT inhibitors, confirmation, cell-based, membrane potential dye, duplicate; 2,400 tested, 70% active; CHT activity remaining % of control (hits give low values), % at 10 µM; shares compounds with CHT inh; CHT-expressing cells, choline membrane potential dye; LV-to-AA substituted CHT, HEK293 cells;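 active = choline transporter activity left, mean of duplicates at 10 µM, below buffer-only control mean minus 3 SD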;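 also: depolarization triggered by choline at its EC90 following an EC20 pre-addition; 0% = hemicholinium-3 full block and 100% = buffer-only control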
# HEK293 MPD ctr – membrane potential effects in parental HEK293, counter-screen for CHT inhibitor project, cell-based, membrane potential dye. AID 493222, 2011. shares compounds with CHT inh. 2,400 tested, 4% active. membrane potential ratio readout (active if shifted either direction beyond buffer ±3SD; no single direction) at 10 µM. choline response; active = decrease or increase beyond buffer ±3SD;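 also: parental cells lack the transporter so any hit is non-specific; ratio is peak minus trough fluorescence over baseline after EC90 choline challenge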
# * hit, by the source's call; i = inactive; . = no result shown.
SMILES,CHT inh,TMEM16A act,CHT PAM,TMEM16A inh,CHT inh conf,HEK293 MPD ctr
Cc1cnn(C(=O)c2ccccc2Br)c1,i,.,i,i,.,.
CCCCCCCCCC[n+]1cccc2c3ccccc3ccc21,.,i,.,.,.,.
O=C(C=Cc1ccccc1)c1cccs1,.,i,.,.,.,.
COc1cc(/C=C2\S/C(=N/S(=O)(=O)Cc3ccccc3)NC2=O)c([N+](=O)[O-])cc1OC,-4.95*,i,i,i,48.6%*,i
O=C(CSc1ncn[nH]1)Nc1ccc(S(=O)(=O)Nc2ncccn2)cc1,i,i,i,i,.,.
Cc1[nH]n2c(=O)cc(C(C)C)nc2c1-c1ccccc1,-5.17*,i,i,i,i,i
Cc1cc(-c2ccccc2)n(-c2ccc(C(=O)N3CCN(c4ncccn4)CC3)cc2)n1,-6.43*,i,i,i,70.6%*,i
CC(C)c1ccc(S(=O)(=O)N2CCC(C(=O)NCC3(N(C)C)CCCCC3)CC2)cc1,-6.05*,i,i,i,21.9%*,i
O=C(CCc1nc2ccccc2n1-c1ccccc1)NCCO,i,i,i,i,.,.
CN(CC(=O)NC1CC(C)(C)NC(C)(C)C1)S(=O)(=O)c1ccc(Br)cc1,i,i,i,i,.,.
CCOc1cc(/C=C2/C(=O)ON=C2C)ccc1O,i,i,i,i,.,.
COc1ccc(C(=O)NC2CCN(CC(=O)NCc3cccc(OC)c3)CC2)cc1,i,i,i,i,.,.
CCN(CC(=O)NCc1ccc(Cl)cc1)C(=O)/C=C/c1cccs1,i,i,i,i,.,.
Cc1cnc(NC(=O)Nc2ccc(OCc3ccccc3)cc2)c(Br)c1,i,i,i,i,.,.
COc1cc(C=O)ccc1OCCOCCOc1ccccc1Cl,-5.56*,i,i,i,63.4%*,i
CC(Sc1nc(N)cc(=O)[nH]1)C(=O)Nc1sc2c(c1C#N)CCCC2 (centres undefined),i,i,i,i,.,.
CCCCCc1ccc(OCCC[n+]2ccccc2)c(CCCCC)c1,-15.4*,i,i,i,-5.5%*,i
CC1(C)CC(=O)C=C(Nc2cccc(Cl)c2Cl)C1,-4.98*,i,i,i,62.7%*,i
COc1ccnc(N2CCN(c3ccccc3)CC2)c1C#N,-8.33*,i,i,i,i,i
CCCCn1nc2cc(C(=O)NCCc3cccs3)ccc2c1OCC,-9.22*,i,i,i,23.5%*,i
Cc1ccc(C(=O)NNC(=S)NC(=O)COc2ccccc2)cc1,-6.08*,i,i,25*,i,i
CC(C)Cc1nc2oc3c(Cl)ncnc3c2c2c1CCCC2,i,i,i,i,.,.
O=C(NCc1ccc(F)cc1)C1CCCN(S(=O)(=O)c2ccc(-n3cnnn3)cc2)C1 (centres undefined),i,i,i,i,.,.
COc1ccc(CNn2cnnc2)c(O)c1,i,i,i,i,.,.
Cc1ccccc1OC(C)C(=O)Nc1ccc(S(=O)(=O)Nc2nccs2)cc1 (centres undefined),-7.21*,i,i,i,47.2%*,i
SMILES,CHT inh,TMEM16A act,CHT PAM,TMEM16A inh,CHT inh conf,HEK293 MPD ctr
Cc1cc([N+](=O)[O-])c(NCCCCCCO)c([N+](=O)[O-])c1,-5.44*,i,i,i,38.4%*,i
COc1ccc(S(=O)(=O)N2CCN(CCc3ccccc3)CC2)c(OC)c1,-5.46*,i,i,i,48.4%*,i
COc1ccc(-c2cn(Cc3ccc(C(N)=O)cc3)c(CCN)n2)cc1,-8.1*,i,i,i,i,i
COc1ccc(S(=O)(=O)N(CCC(N)=O)Cc2ccco2)cc1OC,i,i,i,i,.,.
Cc1csc(NC(=O)CCN2C(=O)c3ccccc3S2(=O)=O)n1,-5.93*,i,i,i,69.3%*,i
COc1ccc(OCCSc2nnnn2C2CCCCC2)cc1,-11.5*,i,i,i,i,i
CN(C)c1ccc(-c2cc3ccccc3c(=O)o2)cc1,.,i,.,.,.,.
CC1=C(C(=O)OCc2ccccc2)C(c2cccnc2)c2c(n(C)c(=O)n(C)c2=O)N1 (centres undefined),i,i,i,i,.,.
Cc1ccsc1-c1nc(CN(C)C(C2CC2)C2CC2)c(C)o1,i,i,i,i,.,.
COc1cc(OC)cc(C(=O)NC(=S)NNC(=O)[C@H]2C[C@@H]2c2ccccc2)c1,-6.81*,i,i,100*,53.4%*,i
NC(=O)CC(NC(=O)c1ccc(Cl)cc1)C(=O)NCCc1ccc(S(N)(=O)=O)cc1 (centres undefined),i,i,i,i,.,.
O=C(NC1CCCCCC1)C1c2ccccc2C(=O)N1Cc1ccco1 (centres undefined),-5.66*,i,i,i,i,-8.35*
O=[N+]([O-])c1ccc(Nc2ccccc2O)c2nonc12,-5.88*,i,i,i,53.3%*,i
Cc1ncc(CN2CCN(CCC(C)C)C(CCO)C2)s1 (centres undefined),i,i,i,i,.,.
CCOC(=O)Cc1csc(NC(=O)COc2ccccc2)n1,i,i,i,i,.,.
CCN(CC(=O)Nc1cc(S(=O)(=O)N2CCCCC2)ccc1C)Cc1ccccc1,i,i,i,i,.,.
CCOc1ccc(NC(=S)N2CCC(C(=O)c3ccc(F)cc3)CC2)cc1,.,i,.,.,.,.
CC(C)COc1ncnc2c1sc1nc3c(cc12)COC(C)(C)C3,i,.,i,i,.,.
O=C1c2ccccc2C(=O)N1CCCCSc1nnc2c(Cl)cc(Cl)cn12,-5.39*,i,i,i,i,i
c1cc(CNCCNCc2ccncc2)ccn1,.,i,.,.,.,.
CN(C)/C=C1\C(=O)Oc2ccccc2C1=O,i,i,i,i,.,.
Cc1oc(C(=O)O)cc1COc1ccc2c3c(c(=O)oc2c1C)CCC3,-6.58*,i,i,i,43.5%*,i
Cc1ccsc1CNC12CC3CC(CC(C3)C1)C2,-6.55*,i,i,i,13.8%*,-13.5*
Cc1cc(C)n(-c2nc(NCC(C)O)c3c4c(sc3n2)COC(C)(C)C4)n1 (centres undefined),i,i,i,i,.,.
